The text below walks through data of PubChem BioAssay (NCI).

Structures are written as SMILES. About 83,000 compounds went through this panel and 20% of them were active in at least one assay; those are over-represented in the sample as a whole.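 Results are percent growth after 48 hours of single-concentration exposure. 100 means growth as in untreated cells, lower positive values show inhibition; negative values down to -100 show cell death.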 Unmarked numbers belong to inactive results. The source made the active and inactive calls. Rule for the calls: active = growth percent below 10; inactive = the rest.

Some test systems named below: T-47D breast; BT-549 breast; MDA-MB-435 melanoma; SW-620 colon; HCT-116 colon; HCC-2998 colon; KM12 colon.
Common to all, as to test: NCI-60 one-dose screen, 48 h (100 = growth as untreated, 0 = no growth, -100 = all killed)
Common to all, as to settings: 10 µM unless noted

With `C1=C(c2ccccc2)C(c2ccc(OCCN3CCCCC3)cc2)Oc2ccccc21` (stereo unspecified), the growth is 26.1% in the assay on T-47D breast; 72.9% in the assay on BT-549 breast; 18.7% in the assay on MDA-MB-435 melanoma; 16.2% with SW-620 colon; 46.6% in the assay with HCT-116 colon; 34.1% in the assay with HCC-2998 colon. In addition, the growth in the assay with KM12 colon is 46.4%.
For `CN(C)c1ccc(/C=N/N=C(\C#N)[S][Sn]([Cl])([c]2ccccc2)[c]2ccccc2)cc1`, the growth in the assay with T-47D breast is -65.8% (active); in the assay on BT-549 breast, 57.5%; in the assay with MDA-MB-435 melanoma, 15.6%; in the assay with SW-620 colon, -52.2% (active); in the assay with HCT-116 colon, -59.4% (active); in the assay with HCC-2998 colon, 63.5%. The growth in the assay with KM12 colon is 63.3%.
As to `NC1=CC(=O)c2ccccc2C1=O`, the growth is 98% in the assay on T-47D breast; 92.1% in the assay with BT-549 breast; 8.66% (active) in the assay on MDA-MB-435 melanoma; 107% in the assay on SW-620 colon; 80.8% in the assay with HCT-116 colon; 90.4% in the assay with HCC-2998 colon. Besides, in the assay on KM12 colon, the growth was 79.3%.
